From PubChem
LANA-H2A inh = blockers of LANA interaction with H2A/H2B – biochemical, FP readout, HTS, primary screen; AID 2629, 2010; inhibition, % (no concentration beside the values); 320,000 tested, 0.6% active; cell-free LANA-H2A/H2B peptide, fluorescence polarization; in the data active = inhibition mostly above about 10%, no sharp cut-off; inactive = mostly below about 6.7%
Cardiac RTF inh = cardiac RTF calcium sensitivity inhibitors, primary screen, biochemical, IANBD-TnC fluorescence, EC70 calcium | 340,000 tested, 0.12% active | IANBD-labeled cardiac RTF, Ca2+ fluorescence | inhibition, % at 7.15 µM | AID 493244, 2011;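 active = inhibition above the mean inhibition of all tested compounds plus 3 SD, cut at about 17% in these data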;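 note: assay run at fixed EC70 calcium of 1.6 mM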
C-LANA FP = inhibitors of KSHV C-LANA binding to DNA, primary screen, biochemical, fluorescence polarization, FAM-LBS DNA, MBP-C-LANA, single point | inhibition, % at 9 µM | 340,000 tested, 0.078% active | Kaposi's sarcoma herpesvirus LANA C-terminal domain (residues 932-1162) DNA binding | AID 504423, 2011;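 active = highest replicate inhibition at or above 60% at 9 µM, even if other replicates fall short; inactive = all replicates below 60% inhibition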;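 note: 0% = neutral control wells and 100% = 4 µM acridine orange control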
Keap1-Nrf2 PPI = Keap1-Nrf2 protein-protein interaction inhibitors, primary screen, biochemical, fluorescence polarization, single point; 340,000 tested, 0.15% active; Kelch-like ECH-associated protein 1 (Homo sapiens), Q14145; inhibition, % at 9.4 µM; AID 504523, 2011; Keap1 Kelch-Nrf2 peptide fluorescence polarization, 1536-well; in the data active = inhibition above about 12%; inconclusive = no clear call, values can overlap the other calls; inactive = below about 7.3%;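 note: human Keap1 Kelch domain with fluorescein labeled Nrf2 9mer peptide probe; 0% = neutral control wells and 100% = peptide positive control; higher means more block of Keap1 binding to Nrf2 peptide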
RTF Ca sens act = cardiac RTF calcium sensitivity activators, primary screen, biochemical, IANBD-TnC fluorescence, EC20 calcium; Troponin I, cardiac muscle (Homo sapiens) + Troponin T, cardiac muscle (Homo sapiens) + …; IANBD-labeled TnC RTF fluorescence at EC20 calcium; 0% EC20 calcium, 100% full calcium; activation, % at 7.2 µM; 340,000 tested, 0.24% active; AID 493008, 2010;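 active = activation above the mean over all tested compounds plus 3 SD, cut at about 30% in these data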;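 note: rise in fluorescence read as greater calcium sensitivity of cardiac thin filaments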
E coli Lon inh = inhibitors of E. coli Lon protease, primary screen, biochemical, fluorescence polarization; purified E. coli Lon protease; inhibition, % at 7.94 µM; 360,000 tested, 0.42% active; AID 602123, 2011; in the data active = inhibition above about 13%, passing the limit was not always enough;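 note: 0% = enzyme with probe and DMSO and 100% = no enzyme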
Numbers without * were called inactive; i = inactive; ? = inconclusive; / = no result shown; + = active, no number. The list is not random: actives were taken first. Their share in the collection is about 1.3%.

SMILES | LANA-H2A inh | Cardiac RTF inh | C-LANA FP | Keap1-Nrf2 PPI | RTF Ca sens act | E coli Lon inh
Brc1cccc(-c2n[nH]c(-c3ccccc3)n2)c1 | 17* | -1 | 0 | -1 | 1 | 0
CCOC(=O)C1CCCN(S(=O)(=O)NC[C@H]2O[C@@H](n3cnc4c(N)ncnc43)[C@H](O)[C@@H]2O)C1 (stereo partly specified) | + | -3 | 1 | -4 | -3 | 5
O=C(O)CN1C(=O)/C(=C\c2cc(Br)ccc2OCc2ccccc2Cl)SC1=S | 1 | -6 | 11 | -3 | -10 | -4
CCN(c1ccccc1)S(=O)(=O)c1csc(C(N)=O)c1 | 2 | -6 | -2 | 0 | 0 | -2
CN1CCN(S(=O)(=O)c2ccc(Br)c3ccccc23)CC1 | 2 | -8 | 5 | 3 | -7 | 9
O=C(Nc1ccccc1C(=O)NCCCN1CCOCC1)c1ccc(Cl)cc1 | 88* | -6 | 0 | 1 | 0 | 5
CN(C)NC(=S)Nc1ccc(Cl)cc1 | 2 | 0 | 0 | -3 | 2 | 0
CCOC(=O)c1[nH]c2ccccc2c1NC(=S)Nc1cccc(C)c1 | 5 | -1 | 2 | -1 | -1 | -4
CN(Cc1ccccc1)C(=O)C1CCCN1S(=O)(=O)c1ccc2c(c1)n(C)c(=O)c(=O)n2C (stereo unspecified) | 24* | -2 | -1 | 0 | -1 | -5
COc1ccc(NC(=O)c2cc(F)cc(F)c2)cc1S(=O)(=O)N1CCCCC1 | 18* | 0 | -1 | 0 | -1 | -3
CCc1nc2ccccc2[nH]c1=O | 27* | -5 | 1 | 0 | -2 | 11
CC(=O)Oc1ccc2c(c1)O/C(=C\c1ccncc1)C2=O | 3 | -80 | 37 | 2 | 60* | 79*
CCOc1ccc(/C=C2\CCCc3c2nc2ccccc2c3C(=O)O)cc1OC | 121* | i | 148* | 114* | 767* | 178*
CCOC(=O)N1CCC(NC(=O)CCN2C(=O)C3C4C=CC(C4)C3C2=O)CC1 (stereo unspecified) | 3 | -2 | -1 | -8 | -1 | 4
Nc1ccn(CC(=O)N[C@H](CO)Cc2c[nH]c3ccccc23)c(=O)n1 | 0 | -8 | -2 | -3 | 8 | -2
CCOC(=O)c1cc(OC(=O)c2ccccc2Br)n(-c2ccccc2)n1 | 17* | -7 | -1 | -4 | 10 | 4
CCC(C)N1C(=O)/C(=C/c2c(NCCCOC(C)C)nc3c(C)cccn3c2=O)SC1=S (stereo unspecified) | -11 | -37 | 10 | -5 | 133* | -241
Cc1ccc(OCc2nnc(SC(C)C(=O)O)n2Cc2ccccc2)cc1 (stereo unspecified) | 11* | -10 | 0 | 2 | -1 | -2
CCOc1ccc(NC(=O)COc2ccc(C(=O)NCC3CCCO3)cc2OC)cc1 (stereo unspecified) | -13 | 1 | -1 | 3 | -2 | -2
Cc1ccc(N(C)S(=O)(=O)c2ccc(-c3ccc(=O)[nH]n3)s2)cc1C | 3 | -6 | 1 | -1 | -2 | -7
Cc1ccc(F)c(NC(=O)c2c(-c3ccccc3)noc2C)c1 | -3 | -1 | 0 | 0 | 3 | 9
Cn1c(SCC(=O)Nc2ccc(N3CCOCC3)c(Cl)c2)nnc1-c1ccccc1 | 40* | / | / | / | / | /
NS(=O)(=O)c1cc2c(cc1Cl)NC(CC1CCCC1)NS2(=O)=O (stereo unspecified) | -1 | -5 | 1 | -3 | 3 | -5
O=C(O)c1ccc(O)cc1O | 28* | -8 | 0 | -1 | -1 | 8
COc1cc(OC)cc(C(=O)NCC(=O)NC(C)c2ccccc2)c1 (stereo unspecified) | -6 | 2 | -2 | -3 | 4 | 7
